Source: article PMC7862700, “An all-to-all approach to the identification of sequence-specific readers for epigenetic DNA modifications on cytosine”

What was measured:
Experiment in all cases: DAPPL (digital affinity profiling via proximity ligation, sequencing); 10 mM Tris-HCl pH 7.5, 50 mM NaCl, 1 mM DTT, 4% glycerol, room temperature, 30 min; GST-TFs on glutathione beads, 16-mer random dsDNA library, 0.1% formaldehyde crosslink after washing; high values mean tight binding
[1] = target: T1, FLI1 (Homo sapiens, UniProt Q01543 1-452); settings: protein: recombinant; tags: N-terminal GST; dsDNA, one strand shown
T1 sequence: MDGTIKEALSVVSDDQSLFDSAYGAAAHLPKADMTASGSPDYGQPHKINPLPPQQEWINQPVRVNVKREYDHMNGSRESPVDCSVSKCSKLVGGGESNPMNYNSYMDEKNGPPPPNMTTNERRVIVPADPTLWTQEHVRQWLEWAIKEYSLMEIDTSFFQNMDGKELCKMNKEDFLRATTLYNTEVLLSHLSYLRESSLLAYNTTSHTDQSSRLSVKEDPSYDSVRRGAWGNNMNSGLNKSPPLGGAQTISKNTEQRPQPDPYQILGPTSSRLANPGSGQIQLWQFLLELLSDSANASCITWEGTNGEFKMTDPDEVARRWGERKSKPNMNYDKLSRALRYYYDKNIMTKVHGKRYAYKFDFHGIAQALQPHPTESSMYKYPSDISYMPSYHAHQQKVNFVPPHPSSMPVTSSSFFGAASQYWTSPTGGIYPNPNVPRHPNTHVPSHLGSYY
In short: (§1)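 Binding signal is defined as a hexamer's read frequency for one factor over its frequency for the tag-only sample. To obtain reads, GST-fused human transcription factors were expressed in yeast, captured on glutathione beads, barcoded with DNA and pooled with that sample. Pools met 200 nmole of a 16-mer random double-stranded DNA library in Tris/NaCl/DTT/glycerol buffer for 30 min at room temperature before washing, 0.1% formaldehyde crosslinking, proximity ligation (BsaI/T4 ligase, 1 h, 37 °C), PCR and Illumina NextSeq500 sequencing.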

[2] = target: T2, ELK1 (Homo sapiens, UniProt P19419 1-428); settings: protein: recombinant; tags: N-terminal GST; dsDNA, one strand shown
T2 sequence: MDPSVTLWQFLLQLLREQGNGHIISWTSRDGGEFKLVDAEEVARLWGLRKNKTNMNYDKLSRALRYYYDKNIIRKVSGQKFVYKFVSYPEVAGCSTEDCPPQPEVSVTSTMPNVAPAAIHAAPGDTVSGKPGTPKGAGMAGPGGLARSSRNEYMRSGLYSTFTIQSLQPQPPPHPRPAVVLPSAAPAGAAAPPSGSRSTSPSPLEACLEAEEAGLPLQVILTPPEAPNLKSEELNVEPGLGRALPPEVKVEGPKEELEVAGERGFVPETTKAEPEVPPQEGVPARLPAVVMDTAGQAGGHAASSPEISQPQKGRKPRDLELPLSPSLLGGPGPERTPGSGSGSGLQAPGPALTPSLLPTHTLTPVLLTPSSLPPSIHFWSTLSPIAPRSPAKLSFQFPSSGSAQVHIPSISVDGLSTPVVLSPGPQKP
In short: as §1

[3] = target: T3, GABPA (Homo sapiens, UniProt Q06546 1-454); settings: protein: recombinant; tags: N-terminal GST; dsDNA, one strand shown
T3 sequence: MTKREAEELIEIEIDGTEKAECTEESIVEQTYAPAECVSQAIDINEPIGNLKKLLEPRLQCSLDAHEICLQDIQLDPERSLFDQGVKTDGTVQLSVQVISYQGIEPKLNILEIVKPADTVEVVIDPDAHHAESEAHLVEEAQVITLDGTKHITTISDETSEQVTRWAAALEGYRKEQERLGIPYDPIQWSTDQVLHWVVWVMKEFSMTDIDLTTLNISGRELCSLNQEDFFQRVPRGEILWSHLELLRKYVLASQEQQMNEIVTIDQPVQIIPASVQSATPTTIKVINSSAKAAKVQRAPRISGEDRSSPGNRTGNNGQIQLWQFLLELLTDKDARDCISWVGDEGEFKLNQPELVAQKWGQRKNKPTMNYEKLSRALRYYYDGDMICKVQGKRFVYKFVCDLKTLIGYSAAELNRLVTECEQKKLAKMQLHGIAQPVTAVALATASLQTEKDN
In short: as §1

[4] = target: T4, ERG (Homo sapiens, UniProt P11308 1-479); settings: protein: recombinant; tags: N-terminal GST; dsDNA, one strand shown
T4 sequence: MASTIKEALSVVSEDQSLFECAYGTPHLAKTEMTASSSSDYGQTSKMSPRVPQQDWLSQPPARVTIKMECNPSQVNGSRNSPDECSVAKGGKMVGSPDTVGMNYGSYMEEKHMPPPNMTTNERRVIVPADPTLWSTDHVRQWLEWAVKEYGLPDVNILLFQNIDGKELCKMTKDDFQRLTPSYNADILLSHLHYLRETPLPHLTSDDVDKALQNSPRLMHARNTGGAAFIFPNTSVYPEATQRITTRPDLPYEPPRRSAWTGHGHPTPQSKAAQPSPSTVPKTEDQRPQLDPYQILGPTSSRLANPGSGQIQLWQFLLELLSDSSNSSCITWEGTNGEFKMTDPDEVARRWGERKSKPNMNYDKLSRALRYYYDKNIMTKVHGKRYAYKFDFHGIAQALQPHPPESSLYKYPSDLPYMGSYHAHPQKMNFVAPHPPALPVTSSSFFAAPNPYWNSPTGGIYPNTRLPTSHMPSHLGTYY
In short: as §1

[5] = target: ELF1 (Homo sapiens, UniProt P32519 1-619); settings: protein: recombinant; tags: N-terminal GST; dsDNA, one strand shown
In short: as §1

[6] = target: T5, EHF (Homo sapiens, UniProt Q9NZC4 1-300); settings: protein: recombinant; tags: N-terminal GST; dsDNA, one strand shown
T5 sequence: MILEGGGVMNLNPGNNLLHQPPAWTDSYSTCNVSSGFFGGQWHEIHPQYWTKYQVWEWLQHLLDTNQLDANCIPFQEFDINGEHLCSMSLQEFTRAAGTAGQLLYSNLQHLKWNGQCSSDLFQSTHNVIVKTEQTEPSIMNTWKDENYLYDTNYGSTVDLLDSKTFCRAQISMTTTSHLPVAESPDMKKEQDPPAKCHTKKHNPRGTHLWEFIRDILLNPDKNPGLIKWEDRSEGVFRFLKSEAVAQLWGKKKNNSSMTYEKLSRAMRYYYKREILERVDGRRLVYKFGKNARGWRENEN
In short: as §1

[7] = target: SPI1 (Homo sapiens, UniProt P17947 1-270); settings: protein: recombinant; tags: N-terminal GST; dsDNA, one strand shown
In short: as §1

[8] = target: SPIB (Homo sapiens, UniProt Q01892 1-262); settings: protein: recombinant; tags: N-terminal GST; dsDNA, one strand shown
In short: as §1

[9] = target: T6, ELK3 (Homo sapiens, UniProt P41970 1-407); settings: protein: recombinant; tags: N-terminal GST; dsDNA, one strand shown
T6 sequence: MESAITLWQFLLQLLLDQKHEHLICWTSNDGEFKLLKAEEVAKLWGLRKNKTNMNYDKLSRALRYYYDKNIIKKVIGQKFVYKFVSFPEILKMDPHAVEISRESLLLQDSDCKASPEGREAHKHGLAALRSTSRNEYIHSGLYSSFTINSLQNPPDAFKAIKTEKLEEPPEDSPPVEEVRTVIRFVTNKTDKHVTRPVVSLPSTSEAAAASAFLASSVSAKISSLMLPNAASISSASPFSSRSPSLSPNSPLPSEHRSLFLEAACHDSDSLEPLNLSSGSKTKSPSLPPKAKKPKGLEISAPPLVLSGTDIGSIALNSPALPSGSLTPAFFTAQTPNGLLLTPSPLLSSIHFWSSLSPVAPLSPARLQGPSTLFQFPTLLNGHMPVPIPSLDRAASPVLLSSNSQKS
In short: as §1

[10] = target: T7, FEV (Homo sapiens, UniProt Q99581 1-238); settings: protein: recombinant; tags: N-terminal GST; dsDNA, one strand shown
T7 sequence: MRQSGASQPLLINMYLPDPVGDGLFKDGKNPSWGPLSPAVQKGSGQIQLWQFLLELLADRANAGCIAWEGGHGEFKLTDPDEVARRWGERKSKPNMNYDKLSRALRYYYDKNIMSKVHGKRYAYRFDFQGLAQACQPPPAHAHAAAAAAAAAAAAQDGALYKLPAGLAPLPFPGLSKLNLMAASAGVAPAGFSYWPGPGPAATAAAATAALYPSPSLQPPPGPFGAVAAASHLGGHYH
In short: as §1

[11] = target: ETV5 (Homo sapiens, UniProt P41161 1-510); settings: protein: recombinant; tags: N-terminal GST; dsDNA, one strand shown
In short: as §1

[12] = target: HSF1 (Homo sapiens, UniProt Q00613 1-529); settings: protein: recombinant; tags: N-terminal GST; chain copies: 3; dsDNA, one strand shown
In short: as §1

[13] = target: T8, SPIC (Homo sapiens, UniProt Q8N5J4 1-248); settings: protein: recombinant; tags: N-terminal GST; dsDNA, one strand shown
T8 sequence: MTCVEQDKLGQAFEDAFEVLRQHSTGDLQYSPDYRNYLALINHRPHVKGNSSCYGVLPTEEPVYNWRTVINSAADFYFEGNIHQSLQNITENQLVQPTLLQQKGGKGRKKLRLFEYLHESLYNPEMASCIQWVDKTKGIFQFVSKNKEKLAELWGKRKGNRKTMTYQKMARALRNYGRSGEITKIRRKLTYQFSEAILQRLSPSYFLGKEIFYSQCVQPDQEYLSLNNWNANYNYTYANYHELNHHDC
In short: as §1

[14] = target: ELF4 (Homo sapiens, UniProt Q99607 1-663); settings: protein: recombinant; tags: N-terminal GST; dsDNA, one strand shown
In short: as §1

[15] = target: T9, ELK4 (Homo sapiens, UniProt P28324-2 1-405); settings: protein: recombinant; tags: N-terminal GST; dsDNA, one strand shown
T9 sequence: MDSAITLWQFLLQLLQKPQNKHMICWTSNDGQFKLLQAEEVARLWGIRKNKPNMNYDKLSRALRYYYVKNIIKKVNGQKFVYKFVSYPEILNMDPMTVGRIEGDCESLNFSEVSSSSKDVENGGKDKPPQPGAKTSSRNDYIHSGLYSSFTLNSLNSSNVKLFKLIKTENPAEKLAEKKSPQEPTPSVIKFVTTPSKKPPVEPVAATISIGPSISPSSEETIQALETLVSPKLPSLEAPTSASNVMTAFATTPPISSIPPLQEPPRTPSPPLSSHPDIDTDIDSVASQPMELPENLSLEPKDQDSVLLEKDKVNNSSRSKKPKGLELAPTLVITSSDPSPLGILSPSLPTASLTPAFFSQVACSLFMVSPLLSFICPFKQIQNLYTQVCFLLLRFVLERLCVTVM
In short: as §1

[16] = target: T10, ETV2 (Homo sapiens, UniProt O00321 1-342); settings: protein: recombinant; tags: N-terminal GST; dsDNA, one strand shown
T10 sequence: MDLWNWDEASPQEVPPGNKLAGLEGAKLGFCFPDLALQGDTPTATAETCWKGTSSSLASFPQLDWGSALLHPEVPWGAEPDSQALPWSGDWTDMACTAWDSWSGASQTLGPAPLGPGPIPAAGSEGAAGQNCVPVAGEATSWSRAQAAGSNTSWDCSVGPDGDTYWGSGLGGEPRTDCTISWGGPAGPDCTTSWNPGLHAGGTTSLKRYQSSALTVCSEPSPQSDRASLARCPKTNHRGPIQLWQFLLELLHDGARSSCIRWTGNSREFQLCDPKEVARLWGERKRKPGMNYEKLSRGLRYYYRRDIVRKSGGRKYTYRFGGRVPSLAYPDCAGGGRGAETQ
In short: as §1

[17] = target: T11, ELF3 (Homo sapiens, UniProt P78545 1-371); settings: protein: recombinant; tags: N-terminal GST; dsDNA, one strand shown
T11 sequence: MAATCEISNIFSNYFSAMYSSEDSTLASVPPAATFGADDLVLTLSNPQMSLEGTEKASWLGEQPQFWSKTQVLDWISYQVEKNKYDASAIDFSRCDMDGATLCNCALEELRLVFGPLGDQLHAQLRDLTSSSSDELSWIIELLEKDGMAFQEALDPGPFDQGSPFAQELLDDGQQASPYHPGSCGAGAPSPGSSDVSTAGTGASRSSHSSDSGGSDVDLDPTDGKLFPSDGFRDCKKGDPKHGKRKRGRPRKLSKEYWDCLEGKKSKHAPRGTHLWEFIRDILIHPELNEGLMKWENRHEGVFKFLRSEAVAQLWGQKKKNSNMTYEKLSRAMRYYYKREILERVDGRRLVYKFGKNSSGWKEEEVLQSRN
In short: as §1

[18] = target: CRX (Homo sapiens, UniProt O43186 1-299); settings: protein: recombinant; tags: N-terminal GST; dsDNA, one strand shown
In short: as §1

[19] = target: ETV1 (Homo sapiens, UniProt P50549 1-477); settings: protein: recombinant; tags: N-terminal GST; dsDNA, one strand shown
In short: as §1

Sequence of CRX (O43186 whole entry): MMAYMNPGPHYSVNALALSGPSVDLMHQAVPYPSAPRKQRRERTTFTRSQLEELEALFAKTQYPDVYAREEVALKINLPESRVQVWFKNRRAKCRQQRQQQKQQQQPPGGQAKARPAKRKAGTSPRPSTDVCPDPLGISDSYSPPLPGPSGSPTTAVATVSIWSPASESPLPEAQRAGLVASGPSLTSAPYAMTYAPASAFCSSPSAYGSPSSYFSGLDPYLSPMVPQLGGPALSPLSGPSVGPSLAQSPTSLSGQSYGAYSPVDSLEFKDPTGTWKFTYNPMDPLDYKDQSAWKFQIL
Sequence of ETV5 (P41161 whole entry): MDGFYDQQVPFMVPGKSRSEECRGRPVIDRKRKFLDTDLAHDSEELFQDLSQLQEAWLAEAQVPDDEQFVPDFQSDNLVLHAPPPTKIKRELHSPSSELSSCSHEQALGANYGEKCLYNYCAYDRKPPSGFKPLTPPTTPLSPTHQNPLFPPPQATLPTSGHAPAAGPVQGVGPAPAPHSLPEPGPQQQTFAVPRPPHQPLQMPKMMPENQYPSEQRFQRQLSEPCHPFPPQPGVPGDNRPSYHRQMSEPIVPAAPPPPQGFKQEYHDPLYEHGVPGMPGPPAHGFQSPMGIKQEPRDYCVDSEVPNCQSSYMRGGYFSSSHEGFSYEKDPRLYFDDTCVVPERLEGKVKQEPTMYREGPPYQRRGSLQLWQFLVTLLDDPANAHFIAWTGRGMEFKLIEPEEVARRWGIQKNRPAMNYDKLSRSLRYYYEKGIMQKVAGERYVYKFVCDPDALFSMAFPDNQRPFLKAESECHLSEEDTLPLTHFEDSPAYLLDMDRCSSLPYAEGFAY
Sequence of ELF1 (P32519 whole entry): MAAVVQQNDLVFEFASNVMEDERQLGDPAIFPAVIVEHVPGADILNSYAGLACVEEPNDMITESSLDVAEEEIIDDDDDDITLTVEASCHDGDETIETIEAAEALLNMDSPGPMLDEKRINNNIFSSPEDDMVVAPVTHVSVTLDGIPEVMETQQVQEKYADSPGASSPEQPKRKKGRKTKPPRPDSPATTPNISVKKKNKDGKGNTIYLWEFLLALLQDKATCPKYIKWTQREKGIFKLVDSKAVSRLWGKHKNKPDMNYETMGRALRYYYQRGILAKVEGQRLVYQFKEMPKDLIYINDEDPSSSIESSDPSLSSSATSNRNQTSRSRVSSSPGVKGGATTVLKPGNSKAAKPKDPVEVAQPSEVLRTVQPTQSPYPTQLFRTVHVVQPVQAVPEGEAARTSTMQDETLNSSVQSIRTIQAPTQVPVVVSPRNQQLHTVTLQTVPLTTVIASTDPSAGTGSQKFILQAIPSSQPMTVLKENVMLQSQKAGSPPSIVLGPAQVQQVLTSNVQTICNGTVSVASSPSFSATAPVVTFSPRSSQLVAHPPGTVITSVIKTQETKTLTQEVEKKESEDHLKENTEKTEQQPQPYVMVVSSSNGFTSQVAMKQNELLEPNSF
Sequence of SPIB (Q01892 whole entry): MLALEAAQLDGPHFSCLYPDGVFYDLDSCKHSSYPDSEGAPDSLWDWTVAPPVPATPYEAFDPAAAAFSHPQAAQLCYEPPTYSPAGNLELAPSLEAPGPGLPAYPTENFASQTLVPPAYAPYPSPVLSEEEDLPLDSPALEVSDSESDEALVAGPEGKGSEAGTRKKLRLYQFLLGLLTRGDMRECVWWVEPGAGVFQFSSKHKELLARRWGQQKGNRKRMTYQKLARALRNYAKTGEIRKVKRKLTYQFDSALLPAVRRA
Sequence of ELF4 (Q99607 whole entry): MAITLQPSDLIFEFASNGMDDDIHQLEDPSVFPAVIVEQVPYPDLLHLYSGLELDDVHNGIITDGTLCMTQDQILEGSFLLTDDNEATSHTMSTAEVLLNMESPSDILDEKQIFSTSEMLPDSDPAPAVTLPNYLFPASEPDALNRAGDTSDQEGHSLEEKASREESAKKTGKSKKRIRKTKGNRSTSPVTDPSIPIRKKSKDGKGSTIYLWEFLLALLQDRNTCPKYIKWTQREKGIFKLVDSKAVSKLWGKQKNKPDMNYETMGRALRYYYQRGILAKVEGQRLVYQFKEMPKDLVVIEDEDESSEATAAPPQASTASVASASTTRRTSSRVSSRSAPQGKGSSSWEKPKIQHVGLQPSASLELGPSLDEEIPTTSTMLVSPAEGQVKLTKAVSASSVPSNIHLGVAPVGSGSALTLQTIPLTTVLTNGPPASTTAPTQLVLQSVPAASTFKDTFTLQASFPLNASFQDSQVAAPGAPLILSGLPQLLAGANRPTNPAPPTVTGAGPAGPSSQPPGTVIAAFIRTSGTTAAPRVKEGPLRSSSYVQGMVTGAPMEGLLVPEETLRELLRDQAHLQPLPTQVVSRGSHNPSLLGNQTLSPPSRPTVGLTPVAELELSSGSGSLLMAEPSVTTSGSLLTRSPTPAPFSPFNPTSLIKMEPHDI
Sequence of HSF1 (Q00613 whole entry): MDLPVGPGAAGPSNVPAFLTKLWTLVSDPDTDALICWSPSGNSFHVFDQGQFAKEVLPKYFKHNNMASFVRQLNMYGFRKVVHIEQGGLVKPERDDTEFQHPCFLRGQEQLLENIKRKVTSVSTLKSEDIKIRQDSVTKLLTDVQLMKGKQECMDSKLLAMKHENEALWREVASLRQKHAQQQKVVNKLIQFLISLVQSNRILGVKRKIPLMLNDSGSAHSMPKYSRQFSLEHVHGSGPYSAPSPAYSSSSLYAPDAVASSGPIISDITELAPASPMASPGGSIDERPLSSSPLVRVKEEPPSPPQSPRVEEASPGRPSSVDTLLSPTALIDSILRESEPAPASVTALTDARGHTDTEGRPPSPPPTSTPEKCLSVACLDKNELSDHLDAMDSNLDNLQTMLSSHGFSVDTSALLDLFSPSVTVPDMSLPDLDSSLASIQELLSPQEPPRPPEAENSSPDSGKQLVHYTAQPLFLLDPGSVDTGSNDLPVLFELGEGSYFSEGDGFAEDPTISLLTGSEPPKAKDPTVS
Sequence of ETV1 (P50549 whole entry): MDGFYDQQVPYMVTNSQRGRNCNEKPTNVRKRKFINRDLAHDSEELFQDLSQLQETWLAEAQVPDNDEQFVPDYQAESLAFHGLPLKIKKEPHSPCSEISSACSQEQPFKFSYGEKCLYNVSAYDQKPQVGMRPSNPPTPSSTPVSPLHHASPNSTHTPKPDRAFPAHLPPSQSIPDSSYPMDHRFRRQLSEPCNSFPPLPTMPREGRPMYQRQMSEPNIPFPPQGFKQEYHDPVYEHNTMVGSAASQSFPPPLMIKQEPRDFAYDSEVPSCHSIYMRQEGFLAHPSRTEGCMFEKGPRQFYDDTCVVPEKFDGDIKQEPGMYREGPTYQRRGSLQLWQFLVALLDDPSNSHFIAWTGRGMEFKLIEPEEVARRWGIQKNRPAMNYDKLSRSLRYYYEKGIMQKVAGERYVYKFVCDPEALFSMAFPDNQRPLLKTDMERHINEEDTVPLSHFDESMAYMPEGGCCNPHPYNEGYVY

TCTCAG
binding signal [1]: 1.4 fold enrichment (6-mer frequency, TF over GST control) | binding signal [2]: 1.48 fold enrichment (6-mer frequency, TF over GST control) | binding signal [3]: 1.42 fold enrichment (6-mer frequency, TF over GST control) | binding signal [4]: 1.43 fold enrichment (6-mer frequency, TF over GST control) | binding signal [5]: 1.45 fold enrichment (6-mer frequency, TF over GST control) | binding signal [6]: 1.43 fold enrichment (6-mer frequency, TF over GST control) | binding signal [7]: 1.55 fold enrichment (6-mer frequency, TF over GST control) | binding signal [8]: 1.39 fold enrichment (6-mer frequency, TF over GST control) | binding signal [9]: 1.39 fold enrichment (6-mer frequency, TF over GST control) | binding signal [10]: 1.37 fold enrichment (6-mer frequency, TF over GST control) | binding signal [11]: 1.33 fold enrichment (6-mer frequency, TF over GST control) | binding signal [12]: 1.4 fold enrichment (6-mer frequency, TF over GST control) | binding signal [13]: 1.16 fold enrichment (6-mer frequency, TF over GST control) | binding signal [14]: 1.36 fold enrichment (6-mer frequency, TF over GST control) | binding signal [15]: 1.34 fold enrichment (6-mer frequency, TF over GST control) | binding signal [16]: 1.37 fold enrichment (6-mer frequency, TF over GST control) | binding signal [17]: 1.37 fold enrichment (6-mer frequency, TF over GST control) | binding signal [18]: 1.46 fold enrichment (6-mer frequency, TF over GST control) | binding signal [19]: 1.33 fold enrichment (6-mer frequency, TF over GST control)
